In the library only some 1.3% were active in any assay of this set; here they are far more common.
NR5A2 inv ag = NR5A2 inverse agonism in reporter assay; O00482; HEK293T StAR-luciferase reporter, LRH-1 transfected, 24 h; inhibition, % at 3.6 µM; actives 0.13% (n = 360,000);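 active = inhibition above the mean inhibition of all tested compounds plus 3 SD, cut at about 73% in these data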;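 note: 0% = DMSO wells and 100% = reporter-only cells lacking LRH-1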
COUP-TFII inh = NR2F2 (human) inhibition, primary screen. P24468. HEK293T NGFI-A luciferase reporter, luminescence. inhibition, % at 8.6 µM. actives 0.7% (n = 370,000). AID 686940;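 active = inhibition above a per-plate cutoff, mean inhibition of test wells between control levels plus 3 SD, cut at about 38% in these data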;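 note: cells cotransfected with COUP-TFII expression vector driving the NGFI-A reporter; 0% = median of COUP-TF2 test wells and 100% = reporter-only cells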
Target sequence (P24468 whole entry, looked up): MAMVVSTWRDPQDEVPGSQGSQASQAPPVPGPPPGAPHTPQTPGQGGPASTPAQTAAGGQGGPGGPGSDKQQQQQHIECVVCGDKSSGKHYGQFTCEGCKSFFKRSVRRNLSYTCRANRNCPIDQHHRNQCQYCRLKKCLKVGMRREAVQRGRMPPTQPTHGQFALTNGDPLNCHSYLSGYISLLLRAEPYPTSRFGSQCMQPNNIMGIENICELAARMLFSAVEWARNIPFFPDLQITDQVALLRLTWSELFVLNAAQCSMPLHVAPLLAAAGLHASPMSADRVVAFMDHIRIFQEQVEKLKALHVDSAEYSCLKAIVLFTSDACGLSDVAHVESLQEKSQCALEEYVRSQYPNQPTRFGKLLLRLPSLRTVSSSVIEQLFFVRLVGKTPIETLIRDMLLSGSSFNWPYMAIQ
NCOA3 inh = human NCOA3 inhibition; Q9Y6Q9; HEK293 GAL4-SRC3 luciferase reporter, luminescence; inhibition, % at 3.6 µM; actives 0.17% (n = 360,000); AID 588352;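 active = inhibition above a per-campaign cutoff, the mean of all compounds plus 3 SD, cut at about 60% in these data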;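 note: 0% = DMSO-treated cells and 100% = gossypol-treated cells at 36 µM; higher means less SRC3-driven luciferase light from the GAL4 reporter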
SRC1 inh = inhibits human SRC1 coactivator. HEK293 GAL4-SRC1 luciferase reporter, luminescence. Q15788. inhibition, % at 3.6 µM. actives 0.12% (n = 360,000);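 active = inhibition above the campaign mean plus 3 SD, with each screening campaign given its own cutoff, cut at about 60% in these data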;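 note: 0% = DMSO treated cells and 100% = gossypol at 36 µM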
SRC2 inh = inhibits human steroid receptor coactivator 2; HEK293 GAL4-SRC2 luciferase reporter, luminescence; inhibition, % at 9 µM; actives 0.17% (n = 370,000); AID 651957;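 active = inhibition above the mean inhibition of all tested compounds plus 3 SD, set per campaign, cut at about 52% in these data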;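 note: 0% = DMSO treated cells and 100% = cells given Gossypol at 36 µM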
Gli-Sufu antag = blocks Gli-Sufu signaling in a luciferase reporter. Sufu-KO-LIGHT fibroblasts, Gli luciferase reporter luminescence. inhibition, % at 5 µM. actives 0.74% (n = 340,000);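 active = inhibition above about 55%, limit read from the data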;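 note: 0% = DMSO-treated cells and 100% = wells with medium but no cells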
Gli antag conf = confirmation of Gli-SUFU pathway antagonists. AID 602428. Sufu-KO-LIGHT cells, Gli luciferase reporter, luminescence. actives 40% (n = 2,500). shares compounds with Gli-Sufu antag. inhibition, % at 5 µM;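 active = mean inhibition at 5 µM reaching about 45%, limit read from the data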;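 note: plate controls were DMSO-treated cells for no effect and wells lacking cells for full effect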
SufuKO cytotox = cytotoxic in Gli-SUFU antagonist counter-screen | AID 651994 | cytotoxicity, % at 5 µM | actives 32% (n = 2,500) | shares compounds with Gli-Sufu antag | Sufu-KO-LIGHT cells cytotoxicity, ATP luminescence;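 active = mean cytotoxicity at 5 µM above about 25%, limit read from the data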;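 note: cells exposed to compound overnight for roughly 16 to 18 hours; plate controls were DMSO wells with cells for no effect and medium without cells for full effect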
Wnt3a cs = counter-screen for Gli-SUFU antagonists: Wnt3a reporter inhibition; Wnt-LIGHT cells, Wnt3a-driven luciferase reporter, luminescence; actives 20% (n = 2,500); shares compounds with Gli-Sufu antag; AID 651995; inhibition, % at 6.25 µM;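 active = mean inhibition above about 25%, limit read from the data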
Numbers without * were called inactive; / = not tested or not shown.

SMILES	NR5A2 inv ag	COUP-TFII inh	NCOA3 inh	SRC1 inh	SRC2 inh	Gli-Sufu antag	Gli antag conf	SufuKO cytotox	Wnt3a cs
O=C(/C=C/c1ccccc1Cl)Nc1cccc(S(=O)(=O)NC2=NCCCCC2)c1	-41.7	-39.7	-1.7	-25.1	-39.6	51.2	12.0	9.7	-151.1
CCCn1c(NCc2ccco2)nc2c1c(=O)n(C)c(=O)n2C	1.3	9.3	-3.2	-12.6	9.0	5.9	/	/	/
C=CCNc1nc(-c2ccccn2)nnc1-c1ccccc1	33.3	-45.3	-2.3	-1.7	21.3	47.5	/	/	/
CC(C)c1ccc(C(O)c2cnc(C(C)C)n2C)cc1 (stereo not drawn)	-44.0	-23.7	-24.8	-37.0	-14.7	94.9*	10.3	2.1	-70.5
Cc1cc(C)c(NC(=O)CNC(=O)COC(=O)C2=COCCO2)c(C)c1	-2.0	17.2	14.8	3.1	10.3	52.2	13.6	14.7	-2.5
CCOC(=O)N1CCN(C(=O)c2ccc(CSc3ccc(Cl)cc3)cc2)CC1	-1.1	-5.5	9.1	7.1	-12.1	58.0*	47.8*	16.9	0.2
COc1c(Cl)ccc(Cl)c1C(=O)NCc1ccco1	10.9	-9.8	10.9	13.1	7.2	51.1	14.1	1.8	2.8
CCOC(=O)CC[C@H]1CC[C@]2(CCCN(C(=O)C(C)(C)C)C2)O1	/	-10.1	/	/	8.3	/	/	/	/
O=C(CSc1nnnn1-c1ccc(Cl)cc1)Nc1cccnc1Cl	27.4	15.8	18.3	2.7	1.5	8.4	/	/	/
Cc1cc(=O)n2nc(N3CCCC(C(=O)NCCCN4CC(C)CC(C)C4)C3)sc2n1 (stereo not drawn)	-5.7	0.0	11.8	-10.5	-1.2	59.8*	21.6	12.5	-5.4
O=C1N(c2cccc3ccccc23)C(c2ccccc2)N2CCCN12 (stereo not drawn)	0.3	-9.7	0.7	5.8	19.4	81.3*	14.4	4.7	-10.1
CCN1CCCCC(NC(=O)c2ccc(F)c(F)c2)C1=O (stereo not drawn)	/	-16.9	/	/	-50.1	/	/	/	/
CC(=O)Nc1cccc(OCC(O)Cn2c(C)nc3ccccc32)c1 (stereo not drawn)	9.3	0.6	20.9	10.0	0.5	-3.8	/	/	/
COc1ccc(N2CCN(C(=O)NCc3ccc(OC)c(Cl)c3)CC2)cc1	-7.7	12.4	-0.5	-26.4	-20.1	56.4*	24.8	8.9	-8.4
COc1ccc(N2CCN(S(=O)(=O)c3ccc(OC)c(C(=O)N4CCCC4)c3)CC2)cc1	2.0	-8.2	0.2	-2.6	13.9	70.3*	9.5	15.9	-23.3
C/C(=N\Nc1ccc2nncn2n1)c1ccc(Br)s1	8.5	-6.4	18.2	13.3	32.1	61.7*	29.1	25.0	-3.5
CC(C)(C)OC(=O)NCc1cc(F)ccc1/C=C/S(=O)(=O)NCc1ccc(F)cc1	/	-3.0	/	/	23.1	/	/	/	/
CC(CCN1CCC(C(O)(c2ccccc2)c2ccccc2)CC1)Oc1ccc(C#N)cc1F (stereo not drawn)	/	-1.7	/	/	-17.2	/	/	/	/
COc1ccccc1N1CCN(C(=O)C2CCCN(S(=O)(=O)c3ccc(C)cc3)C2)CC1 (stereo not drawn)	-6.6	19.1	12.8	-3.0	15.1	21.2	/	/	/
O=C(NC1=NC2(C=C3CCCCC3n3c(=O)n(-c4ccccc4)c(=O)n32)CN1CC1CC1)c1ccccc1 (stereo not drawn)	/	-6.4	/	/	5.1	/	/	/	/
CCN(c1ccccc1)S(=O)(=O)c1ccc(C(=O)Nc2cccc(NC(C)=O)c2)cc1	-7.8	6.7	14.6	-14.3	1.2	-1.3	/	/	/
CCN(c1ccccc1)S(=O)(=O)c1ccc(N2CCN(c3ccc(O)cc3)CC2)nc1	-24.7	24.9	3.5	6.7	2.7	55.2*	29.0	3.7	-23.5
CCOC(=O)N=Nc1c(O)n(CC(=O)OC)c2ccccc12	-16.8	1.8	1.6	-0.6	4.3	-14.6	/	/	/
COC(=O)CN(C(=O)CSc1nnc(-c2cccc(OC)c2)o1)c1ccc(OC)cc1	-2.7	-9.9	5.6	-8.7	-10.2	-6.5	/	/	/
COC(=O)[C@]1(CNC(=O)c2cc(F)ccc2F)CC(=O)N(C)[C@@H]1c1ccccc1	/	2.0	/	/	26.8	/	/	/	/
SMILES	NR5A2 inv ag	COUP-TFII inh	NCOA3 inh	SRC1 inh	SRC2 inh	Gli-Sufu antag	Gli antag conf	SufuKO cytotox	Wnt3a cs
Cc1cc(C(=O)COC(=O)c2cccc(O)c2)c(C)n1C1CC1	-67.6	2.1	-38.0	-52.8	-19.7	99.0*	6.9	32.8*	64.4*
COc1ccc(C(=O)C[n+]2cc(-c3ccc(OC)cc3)n3c2CCCC3)cc1	8.3	1.6	9.8	-0.3	-3.8	73.5*	68.0*	26.2*	-4.0
Cc1c(NS(=O)(=O)c2ccc(NC(=O)CCC(=O)O)cc2)c(=O)n(-c2ccccc2)n1C	9.7	1.1	16.9	-17.1	11.6	62.6*	5.2	14.1	-33.2
CCOC(=O)C1=CN(Cc2ccco2)S(=O)(=O)N(CC)C1c1cccc(OC)c1 (stereo not drawn)	-34.2	8.8	-4.3	-0.2	0.7	51.7	10.3	22.0	-16.4
O=C(COc1ccc2c3c(c(=O)oc2c1)CCCC3)NCCCN1CCOCC1	50.7	4.2	-17.9	-14.6	-15.9	94.5*	20.4	23.9	-58.8
c1ccc(-c2nnc(-c3ccccn3)nn2)nc1	-125.8	-45.7	-83.5	-123.7	-59.6	-104.0	/	/	/
N[C@H](C(=O)N[C@@H](Cc1ccccc1)C(=O)N1CCC2CCN(S(=O)(=O)c3ccccc3)CC21)c1ccccc1 (stereo partly drawn)	/	-58.6	/	/	-32.3	/	/	/	/
CC(C)C(=O)NC(=S)/C=C1/N(C)c2ccccc2C1(C)C	2.6	10.7	-5.3	-10.1	-4.0	55.7*	57.4*	16.9	11.6
O=C(CSCc1ccc(Cl)cc1)N/N=C/c1c(Cl)cccc1Cl	-9.1	-11.0	2.5	-7.0	-6.5	4.6	/	/	/
COc1cc(C2C(C#N)=C(C)NC3=C2C(=O)c2ccccc23)cc(OC)c1OC (stereo not drawn)	32.2	-5.8	19.8	5.6	15.5	50.0	58.0*	55.3*	14.3
O=S1(=O)c2ccc(Br)cc2OC[C@H](Cc2ccccc2)N1Cc1cn(Cc2ccc(C(F)(F)F)cc2)nn1	/	-3.6	/	/	-2.2	/	/	/	/
CC(=O)Nc1cc(-c2nn(C)c(=O)c3ccccc23)ccc1N1CCCCC1	21.0	-8.9	11.4	-1.5	-8.6	4.7	/	/	/
CN(c1cccnc1)c1ncnc2[nH]ncc12	9.0	26.1	-0.7	17.6	23.9	-2.1	/	/	/
CCCOc1ccc(OCCN2CCCC(C)C2)cc1 (stereo not drawn)	5.2	-3.7	-2.3	-6.4	-2.2	16.6	/	/	/
O=C(CNC(=O)Cc1ccccc1)NCC(=O)OCc1ccccc1	14.9	5.1	1.9	5.0	-30.4	98.7*	9.8	16.1	-11.3

Bioassay records: PubChem BioAssay, several laboratories
